MITF inh – blocks MITF activity; TRPM1 promoter luciferase, luminescence, 24 h; inhibition, % (test concentration not listed); 0.28% of 37,000 active; AID 2240; in the data active = inhibition above about 85%; inconclusive = no clear call, values can overlap the other calls; inactive = below about 68%;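 note: human melanocyte line stably carrying TRPM1 promoter luciferase reporter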
PD-1 reverse act – activators reversing PD-1 mediated T-cell inhibition. primary human CD4 T cells, PD-L1 beads, CellTiter-Glo 96 h. activation, % (no concentration beside the values). 29,000 tested, under 10 active. AID 2316; call rule not given here
NOMO-1 viab – STK33 inhibitor candidate reducing NOMO-1 cell viability; AID 2330; NOMO-1 AML viability, CellTiter-Glo luminescence, 72 h; inhibition, % (concentration not given with the values); 7.5% of 37,000 active; in the data active = inhibition above about 80%; inconclusive = no clear call, values can overlap the other calls
Shh pathway inh – blocks Sonic Hedgehog signaling | 2.1% of 22,000 active | inhibition, % (no concentration beside the values) | Shh-LIGHT2 Gli-luciferase reporter, 30 h;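 active = mean inhibition across valid replicates above about 65%, limit read from the data; inconclusive = mean under the limit, yet half or more replicates past it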;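 note: pathway switched on by Shh-conditioned medium diluted 1 in 25 in low serum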
Hits are given with their value; - = inactive; ? = inconclusive; . = no result given. A selection: hits, their analogues and other compounds. The true share with any hit is near 8.1%.

SMILES	MITF inh	PD-1 reverse act	NOMO-1 viab	Shh pathway inh
COc1ccc(NC(=O)Nc2cccc3c2O[C@@H](CN(C)Cc2ccc(C(=O)Nc4ccccc4N)cc2)[C@@H](C)CN([C@@H](C)CO)C3=O)cc1	-	-	129	.
N#Cc1c(-c2cccs2)cc(-c2ccc(C(=O)O)cc2)nc1SCc1cccs1	-	-	-	-
Cc1ccc(S(=O)(=O)Nc2ccc3c(c2)CC(=O)N([C@@H](C)CO)C[C@@H](C)[C@@H](CN(C)Cc2ccc(C(F)(F)F)cc2)O3)cc1	-	-	83.8	-
Cc1sc(NC(=O)c2ccccc2)c(C(=O)N2CCCCC2)c1C	-	-	-	-
C[C@@H]1CN([C@H](C)CO)C(=O)c2cc(NC(=O)Nc3ccc(F)cc3)ccc2O[C@@H]1CN(C)Cc1ccc(-c2ccccc2)cc1	-	.	92	-
C[C@@H]1CN([C@@H](C)CO)C(=O)c2cc(NC(=O)Nc3ccc(F)cc3)ccc2O[C@@H]1CN(C)Cc1ccc(Cl)c(Cl)c1	-	-	113.1	84.7
C[C@H]1CN([C@@H](C)CO)C(=O)c2cccc(NC(=O)c3nc4ccccc4s3)c2O[C@@H]1CN(C)Cc1ccc(C(F)(F)F)cc1	-	.	-	-
C[C@H]1CN([C@@H](C)CO)C(=O)c2cccc(NC(=O)Nc3ccc4c(c3)OCO4)c2O[C@H]1CN(C)Cc1ccc(C(=O)Nc2ccccc2N)cc1	-	-	140.0	.
C[C@@H]1CN([C@@H](C)CO)C(=O)c2cc(NC(=O)Nc3ccccc3)ccc2O[C@H]1CN(C)Cc1ccc(Oc2ccccc2)cc1	-	-	112.3	.
C[C@H](CO)N1C[C@H](C)[C@H](CN(C)S(=O)(=O)c2ccc(Cl)cc2)Oc2c(NC(=O)C3CC3)cccc2C1=O	-	-	-	98
C[C@@H]1CN([C@@H](C)CO)C(=O)c2cc(NC(=O)Nc3ccc(F)cc3)ccc2O[C@H]1CN(C)Cc1ccc(C(F)(F)F)cc1	-	-	113	.
COc1ccc(NC(=O)Nc2cccc3c2O[C@@H](CN(C)Cc2ccc(C(=O)Nc4ccccc4N)cc2)[C@H](C)CN([C@@H](C)CO)C3=O)cc1	-	-	126	.
Cc1nc(Oc2ccc(NC(=O)c3ccccc3)cc2)c2c3c(sc2n1)CCC3	-	-	132.9	.
CN1C(=O)C(O)(CC(=O)c2ccco2)c2cc(Cl)ccc21 (stereo not given)	-	-	133	.
CC1(C)Cc2nc(-c3ccccc3)nc(SCC(=O)Nc3ccc(Br)cc3)c2CO1	-	-	101.3	.
O=C(CC1c2ccccc2Oc2ccccc21)Nc1ccc(Cc2ccncc2)cc1	-	-	135	.
C[C@H](CO)N1C[C@H](C)[C@H](CN(C)Cc2ccc(Cl)c(Cl)c2)Oc2c(NS(=O)(=O)c3ccc(Cl)cc3)cccc2C1=O	-	.	109.1	90.2
Cc1ccc(CN2C(=O)C(O)(CC(=O)c3cccc(N)c3)c3cc(Cl)ccc32)cc1 (stereo not given)	-	-	133.0	.
COc1cc(NC(=O)COc2ccc3ccccc3c2Br)c(OC)cc1Cl	-	-	125.6	.
C[C@H](CO)N1C[C@H](C)[C@H](CN(C)Cc2ccc(Oc3ccccc3)cc2)Oc2ccc(NC(=O)Nc3ccc(C(F)(F)F)cc3)cc2CC1=O	-	-	119	-
C[C@H]1CN([C@@H](C)CO)C(=O)c2cc(NC(=O)Nc3ccc(F)cc3)ccc2O[C@H]1CN(C)Cc1ccc(Cl)c(Cl)c1	-	-	99.4	.
O=C(CC1(O)C(=O)N(Cc2ccc(Cl)cc2)c2ccc(Cl)cc21)c1ccccn1 (stereo not given)	-	.	114.6	.
COc1ccc(OC)c(/C=C/C(=O)O)c1	-	-	-	-
COC(=O)c1cccc(NC(=O)CSc2nc3cc4ccccc4cc3[nH]2)c1	-	-	-	.
Cc1cccc(-c2noc(CN(C(=O)c3ccc([N+](=O)[O-])c(C)c3)C(C)C)n2)c1	-	-	131.7	.
SMILES	MITF inh	PD-1 reverse act	NOMO-1 viab	Shh pathway inh
CC(=O)Cc1ccccc1OCC(=O)O	-	.	-	.
Cc1ccc(N(C(C)C(=O)Nc2cc(C)cc(C)c2)S(C)(=O)=O)cc1 (stereo not given)	-	-	-	.
COc1ccc(NC(=O)Nc2cccc3c2O[C@H](CN(C)Cc2ccccc2)[C@H](C)CN([C@@H](C)CO)C3=O)cc1	-	-	-	-
COc1cc(CCC(O)CC(=O)CCc2ccccc2)ccc1O (stereo not given)	.	.	.	-
Oc1c(C(Nc2cccnc2)c2ccc(C(F)(F)F)cc2)ccc2cccnc12 (stereo not given)	-	.	109	.
COc1cc(C2NC(=S)NC(C)=C2C(=O)Nc2ccccc2C)c(Br)cc1OCC(=O)O (stereo not given)	-	-	-	.
C/C=C(/C)C(=O)O[C@H]1CC(C)(C)C[C@H]2C3=CCC4[C@@]5(C)CC[C@H](O[C@@H]6O[C@H](C(=O)O)[C@@H](O[C@@H]7O[C@H](CO)[C@H](O)[C@H](O)[C@H]7O[C@@H]7O[C@H](CO)[C@@H](O)[C@H](O)[C@H]7O)[C@H](O)[C@H]6O[C@@H]6O[C@@H](C)[C@H](O)[C@@H](O)[C@H]6O)C(C)(C)C5CC[C@@]4(C)[C@]3(C)C[C@@H](O)[C@@]12CO (stereo not given in full)	92	-	119	99
C[C@@H]1O[C@@H](O[C@@H]2[C@@H](O)[C@H](OC(=O)[C@]34CCC(C)(C)CC3C3=CCC5[C@@]6(C)CC[C@H](OC7OC(CO)C(OC8OCC(O)C(O)C8O)C(O)C7O)C(C)(C)C6CC[C@@]5(C)[C@]3(C)CC4O)O[C@H]2CO)[C@H](O)[C@H](O)[C@H]1O[C@H]1OC[C@](O)(CO)[C@H]1O (stereo not given in full)	-	-	95	?
O=C(O)c1cccc(COc2ccc(CO)cc2Cl)c1	89	-	-	.
COc1ccc(CN(C)C[C@@H]2Oc3c(NC(=O)Nc4ccc(OC)cc4)cccc3C(=O)N([C@@H](C)CO)C[C@H]2C)cc1	-	-	93	-
C[C@@H]1CN([C@H](C)CO)C(=O)c2cc(NC(=O)Nc3ccccc3)ccc2O[C@@H]1CN(C)Cc1ccc(Oc2ccccc2)cc1	-	-	-	.
COc1ccc(CN(C)C[C@H]2Oc3c(NC(=O)Nc4ccccc4)cccc3C(=O)N([C@@H](C)CO)C[C@H]2C)cc1	-	.	-	-
C[C@H](CO)N1C[C@H](C)[C@H](CN(C)C(=O)Nc2ccc(C(F)(F)F)cc2)Oc2c(NC(=O)Nc3cccc4ccccc34)cccc2C1=O	-	-	102	-
O=S(=O)(Cc1ccc(Cl)cc1)CC(O)COc1ccc(F)cc1 (stereo not given)	-	-	-	-
C[C@@H]1O[C@@H](OC[C@H]2O[C@@H](c3c(O)cc4oc(-c5ccc(O)c(O)c5)cc(=O)c4c3O)[C@H](O)[C@@H](O)[C@@H]2O)[C@H](O)[C@H](O)[C@H]1O	.	.	.	-
C[C@@H]1CN([C@@H](C)CO)C(=O)c2cc(NC(=O)Nc3ccc4c(c3)OCO4)ccc2O[C@@H]1CN(C)Cc1ccc(C(F)(F)F)cc1	-	-	90	.
FC(F)(F)c1nnc(Nc2cccnc2)s1	-	-	-	-
CCc1ccccc1NC(=O)CSc1nnc(-c2cccc(C)c2)n1C	-	-	-	.
O=C(CC1(O)C(=O)Nc2ccc(Br)cc21)c1ccc(NS(=O)(=O)c2ccccc2)cc1 (stereo not given)	-	-	-	.
C[C@@H]1CN([C@@H](C)CO)C(=O)c2cccc(NC(=O)C3CCCCC3)c2O[C@@H]1CN(C)Cc1ccc(Cl)c(Cl)c1	-	-	96.1	-

Screening data deposited in PubChem BioAssay by Broad Institute.
